± gives the standard deviation of the averaged measurements.
What was measured:
[1] = test system: Saccharomyces cerevisiae BY4741 SeMeCo community; assay: mean cell size (pixel area) (pixels); higher = larger cells; conditions: 10 µM; 24 h; SM minimal medium
Outline: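 A fluorescent Saccharomyces cerevisiae BY4741 community carrying four plasmids was used, with each plasmid complementing one auxotrophy and bearing a fluorescent marker. An overnight preculture at OD600 = 1.0 was diluted to OD600 = 0.3, and 70 µl went into 384-well plates acoustically predosed with drug (final 10 µM) in SM medium for 24 h. After paraformaldehyde fixation, cells were imaged by automated confocal microscopy and analysed in Harmony, giving the mean cell pixel area per well. Each value is the average of 3 replicates. Same SeMeCo high-content imaging drug screen: Selleck FDA-approved drugs at 10 µM, 24 h in SM medium, 384-well plates, 3 replicates.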

[2] = test system: Saccharomyces cerevisiae BY4741 SeMeCo community; assay: z-score of subpopulation abundance vs DMSO median, subpopulation auxotrophic for M; higher = larger share of this subpopulation than in DMSO controls; conditions: 10 µM; 24 h; SM minimal medium; subpopulation (auxotrophy): M
Outline: (§1)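 Scoring was based on each subpopulation's abundance, expressed as a z-score against the vehicle-well median. A Saccharomyces cerevisiae BY4741 community with four plasmids, each restoring one auxotrophy and encoding a distinct fluorescent protein, was pre-grown overnight to OD600 1.0, diluted to 0.3, and added at 70 µl to 384-well plates acoustically predosed with library drugs (10 µM final). It then grew 24 h in minimal SM medium before paraformaldehyde fixation and automated confocal microscopy, with single-auxotroph fluorescent strains setting thresholds and autofluorescence correction.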

[3] = test system: Saccharomyces cerevisiae BY4741 SeMeCo community; assay: z-score of subpopulation abundance vs DMSO median, subpopulation auxotrophic for L; higher = larger share of this subpopulation than in DMSO controls; conditions: 10 µM; 24 h; SM minimal medium; subpopulation (auxotrophy): L
Outline: as §1

[4] = test system: Saccharomyces cerevisiae BY4741 SeMeCo community; assay: z-score of subpopulation abundance vs DMSO median, subpopulation auxotrophic for U; higher = larger share of this subpopulation than in DMSO controls; conditions: 10 µM; 24 h; SM minimal medium; subpopulation (auxotrophy): U
Outline: as §1

[5] = test system: Saccharomyces cerevisiae BY4741 SeMeCo community; assay: z-score of subpopulation abundance vs DMSO median, subpopulation auxotrophic for LU; higher = larger share of this subpopulation than in DMSO controls; conditions: 10 µM; 24 h; SM minimal medium; subpopulation (auxotrophy): LU
Outline: as §1

[6] = test system: Saccharomyces cerevisiae BY4741 SeMeCo community; assay: z-score of subpopulation abundance vs DMSO median, subpopulation auxotrophic for LM; higher = larger share of this subpopulation than in DMSO controls; conditions: 10 µM; 24 h; SM minimal medium; subpopulation (auxotrophy): LM
Outline: as §1

[7] = test system: Saccharomyces cerevisiae BY4741 SeMeCo community; assay: z-score of subpopulation abundance vs DMSO median, subpopulation auxotrophic for HM; higher = larger share of this subpopulation than in DMSO controls; conditions: 10 µM; 24 h; SM minimal medium; subpopulation (auxotrophy): HM
Outline: as §1

[8] = test system: Saccharomyces cerevisiae BY4741 SeMeCo community; assay: z-score of subpopulation abundance vs DMSO median, subpopulation auxotrophic for HU; higher = larger share of this subpopulation than in DMSO controls; conditions: 10 µM; 24 h; SM minimal medium; subpopulation (auxotrophy): HU
Outline: as §1

[9] = test system: Saccharomyces cerevisiae BY4741 SeMeCo community; assay: z-score of subpopulation abundance vs DMSO median, subpopulation auxotrophic for HL; higher = larger share of this subpopulation than in DMSO controls; conditions: 10 µM; 24 h; SM minimal medium; subpopulation (auxotrophy): HL
Outline: as §1

[10] = test system: Saccharomyces cerevisiae BY4741 SeMeCo community; assay: z-score of subpopulation abundance vs DMSO median, subpopulation auxotrophic for HLU; higher = larger share of this subpopulation than in DMSO controls; conditions: 10 µM; 24 h; SM minimal medium; subpopulation (auxotrophy): HLU
Outline: as §1

[11] = test system: Saccharomyces cerevisiae BY4741 SeMeCo community; assay: z-score of subpopulation abundance vs DMSO median, subpopulation auxotrophic for HLM; higher = larger share of this subpopulation than in DMSO controls; conditions: 10 µM; 24 h; SM minimal medium; subpopulation (auxotrophy): HLM
Outline: as §1

[12] = test system: Saccharomyces cerevisiae BY4741 SeMeCo community; assay: z-score of subpopulation abundance vs DMSO median, subpopulation auxotrophic for HUM; higher = larger share of this subpopulation than in DMSO controls; conditions: 10 µM; 24 h; SM minimal medium; subpopulation (auxotrophy): HUM
Outline: as §1

[13] = test system: Saccharomyces cerevisiae BY4741 SeMeCo community; assay: z-score of subpopulation abundance vs DMSO median, subpopulation auxotrophic for LUM; higher = larger share of this subpopulation than in DMSO controls; conditions: 10 µM; 24 h; SM minimal medium; subpopulation (auxotrophy): LUM
Outline: as §1

[14] = test system: Saccharomyces cerevisiae BY4741 SeMeCo community; assay: z-score of subpopulation abundance vs DMSO median, subpopulation auxotrophic for HLUM; higher = larger share of this subpopulation than in DMSO controls; conditions: 10 µM; 24 h; SM minimal medium; subpopulation (auxotrophy): HLUM
Outline: as §1

[15] = test system: Saccharomyces cerevisiae BY4741 SeMeCo community; assay: z-score of subpopulation abundance vs DMSO median, subpopulation auxotrophic for UM; higher = larger share of this subpopulation than in DMSO controls; conditions: 10 µM; 24 h; SM minimal medium; subpopulation (auxotrophy): UM
Outline: as §1

[16] = test system: Saccharomyces cerevisiae BY4741 SeMeCo community; assay: z-score of prototroph abundance vs DMSO median; higher = larger share of this subpopulation than in DMSO controls; conditions: 10 µM; 24 h; SM minimal medium; subpopulation (auxotrophy): Prototroph
Outline: as §1

[17] = test system: Saccharomyces cerevisiae BY4741 SeMeCo community; assay: z-score of subpopulation abundance vs DMSO median, subpopulation auxotrophic for H; higher = larger share of this subpopulation than in DMSO controls; conditions: 10 µM; 24 h; SM minimal medium; subpopulation (auxotrophy): H
Outline: as §1

SMILES	mean cell size [1]	z-score of subpopulation abundance [2]	z-score of subpopulation abundance [3]	z-score of subpopulation abundance [4]	z-score of subpopulation abundance [5]	z-score of subpopulation abundance [6]	z-score of subpopulation abundance [7]	z-score of subpopulation abundance [8]	z-score of subpopulation abundance [9]	z-score of subpopulation abundance [10]	z-score of subpopulation abundance [11]	z-score of subpopulation abundance [12]	z-score of subpopulation abundance [13]	z-score of subpopulation abundance [14]	z-score of subpopulation abundance [15]	z-score of prototroph abundance [16]	z-score of subpopulation abundance [17]
O=C(O)Cc1ccccc1Nc1c(Cl)cccc1Cl [Diclofenac Sodium]	12.7 ± 0.18	0.68	-0.21	-0.91	-0.84	-0.23	-0.3	-1.76	-0.56	-1.75	-0.07	-1.27	-0.98	-0.38	–	–	–
O=C(c1ccc(OCCN2CCCCC2)cc1)c1c(-c2ccc(O)cc2)sc2cc(O)ccc12 [Raloxifene]	12.3 ± 0.38	-0.22	1.05	-1.73	-2.15	0.49	0.02	-1.39	0.96	0.52	0.78	-0.2	-0.37	0.09	-1.32	–	–
O=C(O)c1ccccc1C(=O)Nc1ccc(S(=O)(=O)Nc2nccs2)cc1 [Phthalylsulfathiazole]	12 ± 0.48	1.08	-0.97	1.18	-0.05	0.02	0.77	1.23	-0.66	0.04	-0.76	0.99	–	0.99	1.23	-0.99	-0.26
COc1ccc2c3c1O[C@H]1C[C@@H](O)C=C[C@@]31CCN(C)C2 [Galanthamine HBr]	11.87 ± 0.11	1.78	-0.44	0.01	0.01	-0.06	0.96	-0.13	-0.01	0.43	-0.5	0.61	-0.14	-0.98	–	-0.57	0.1
OC(c1ccccc1)(c1ccccc1)C12CC[N+](CCOCc3ccccc3)(CC1)CC2 [Umeclidinium bromide]	12.49 ± 0.074	-0.28	0.22	-0.23	-0.42	-0.42	-0.29	-0.27	-0.7	-0.12	0.44	-0.43	–	-0.28	-1.45	0.82	-0.1
CCOC(=O)CCC(=O)O[C@H]1[C@H](O[C@@H]2[C@@H](C)[C@H](O[C@H]3C[C@@](C)(OC)[C@@H](O)[C@H](C)O3)[C@@H](C)C(=O)O[C@H](CC)[C@@](C)(O)[C@H](O)[C@@H](C)C(=O)[C@H](C)C[C@@]2(C)O)O[C@H](C)C[C@@H]1N(C)C [Erythromycin Ethylsuccinate]	12.4 ± 0.15	1.39	2.32	-0.67	0.76	3.22	3.14	0.76	3.1	1.44	2.71	1.68	–	0.83	-0.31	-2.21	1.99
CNC1CCCN(c2c(F)cc3c(=O)c(C(=O)O)cn(C4CC4)c3c2OC)C1 (centres undefined) [Balofloxacin]	12.32 ± 0.029	0.44	-0.33	0.18	-0.04	-0.13	-0.09	0.32	-0.7	-0.57	-0.9	0.67	0.17	-0.35	–	-0.14	-0.4
CC[C@H](c1ccc(O)cc1)[C@@H](CC)c1ccc(O)cc1 [Hexestrol]	12.7 ± 0.21	0.45	-0.78	-0.6	-1.49	-0.2	-0.94	-0.58	-0.81	-0.58	-0.94	-0.88	-1.39	-1.21	–	–	-0.31
CCCOc1ccc2[nH]c(NC(=O)OC)nc2c1 [Oxibendazole]	12.26 ± 0.1	0.43	0.1	0.5	1.03	0.57	0.95	0.92	0.7	0.8	0.16	1.12	0.95	0.11	1.39	–	0.1
O=C(O)Cc1ccccc1Nc1c(Cl)cccc1Cl [Diclofenac acid]	12.5 ± 0.047	0.23	0.08	-0.61	-0.18	0	0.14	-1.1	-0.51	0.15	0	-1.34	-0.28	-0.07	-0.58	–	-1.45
Cc1c(Cl)cccc1Nc1ccccc1C(=O)O [Tolfenamic Acid]	12.7 ± 0.24	-0.25	-2.08	0.15	-1.24	-1.47	-1.11	-0.34	-0.69	-1.46	-0.79	-0.87	–	-1.09	-0.9	1.21	-1.01
NC[C@H]1O[C@H](O[C@H]2[C@H](O)[C@@H](O[C@H]3O[C@H](CO)[C@@H](O)[C@H](N)[C@H]3O)[C@H](N)C[C@@H]2N)[C@H](N)C[C@@H]1O [Tobramycin]	11.72 ± 0.043	0.73	-0.45	0.79	-0.02	-0.17	-0.2	0	-0.46	-0.41	-1.18	0.03	–	-1.08	0.54	0.02	-1.81
CN1C(C(=O)Nc2ccccn2)=C(O)c2ccccc2S1(=O)=O [Piroxicam]	12.79 ± 0.11	-0.1	-0.78	-0.17	-0.71	-1.45	-0.94	-0.6	-0.37	-1.14	-0.68	-0.89	–	-0.92	-0.3	1.29	-0.62
NS(=O)(=O)Cc1noc2ccccc12 [Zonisamide]	12.4 ± 0.24	0.41	1.91	-0.42	0.73	1.13	0.69	-0.35	0.85	1.02	1.38	0.45	1.7	1.75	–	–	0.46

Source: the supplement of paper PMC8975748
